Compound activity from PubChem BioAssay.
Many of the other results were omitted from the sample, so hits are more common in it than they were.
Vaccinia Venus: vaccinia inhibition (Venus reporter); AID 720580; Vaccinia virus Venus reporter expression, fluorescence; 330,000 compounds, 0.46% hits; Potency, µM (doses to about 36.5 µM), usual class: inhibitors; calls by dose curve; tested in A549 cells; also: nearly all actives have a fitted effect of over 30% in size
CHX counter: affects cycloheximide protein synthesis inhibition readout, counter-screen | cell reporter, cycloheximide protein synthesis inhibition counterscreen | max response, % | 300,000 compounds, 12% hits | AID 2314; in the data active = max response mostly above about 13%, no sharp cut-off; inactive = mostly below about 14%; also: read at 38.3 µM for the half of the compounds with a filed dose
Shiga toxin inh: inhibitors of Shiga toxin in Vero cells; Vero cells, Shiga toxin protein synthesis inhibition reporter; inhibition, % at 38.7 µM; 290,000 compounds, 9.2% hits; in the data active = inhibition mostly above about 28%, no sharp cut-off; inactive = mostly below about 43%
VACV mCherry inh: vaccinia inhibition (mCherry reporter). Vaccinia virus mCherry reporter infection, fluorescence. Potency, µM (doses to about 36.5 µM), actives largely listed as inhibitors. AID 720579. 310,000 compounds, 0.63% hits; calls by dose curve; tested in A549 cells; also: nearly all actives have a fitted effect of over 35% in size
Lassa entry inh: blocks Lassa virus binding to or entry into cells; Lassa virus pseudotype entry inhibition, cell reporter; Potency, µM (highest dose often 37.9 µM), actives largely listed as inhibitors; 300,000 compounds, 1.2% hits; calls by dose curve; tested in HEK293 cells; also: nearly all actives have a fitted effect of over 50% in size
Marburg entry inh: Marburg virus entry inhibition; Marburg virus pseudotyped entry inhibition, cell reporter; Potency, µM (doses to about 37.8 µM), hits mostly inhibitors; 300,000 compounds, 1.8% hits; AID 540276; calls by dose curve; tested in HEK293 cells
Large screens that a line does not name were inactive.

Cc1ccc(C(=O)N(CC(C)C)c2nc3ccccc3s2)o1	Lassa entry inh inconclusive
Cc1ccsc1C1Nc2ccccc2-c2nc3ccccc3n21 (stereo not drawn)	CHX counter 76.1, Shiga toxin inh 132.3, Marburg entry inh inconclusive
CCOC(=O)C1(CC2CCCCO2)CCN(C(=O)Nc2ccccc2)CC1 (stereo not drawn)	CHX counter 29, Shiga toxin inh 35
O=S1(=O)CC(N2CCSCC2)CN1Cc1cn(Cc2ccc(F)cc2)nn1 (stereo not drawn)	none (no result: CHX counter, Shiga toxin inh, Lassa entry inh, Marburg entry inh)
Cc1cc(N/N=C\c2ccccc2)nc(-c2ccccc2O)n1	CHX counter 84, Shiga toxin inh 83, VACV mCherry inh inconclusive
COc1ccc(-c2c(-c3cc(OC)cc(OC)c3)n(C)c3ccc(-c4ccc(N(C)C)nc4)cc23)cc1	none (no result: CHX counter, Shiga toxin inh, Lassa entry inh)
Cc1ccccc1NC(=O)c1ccc(S(=O)(=O)C(F)F)cc1	CHX counter 18
O=C(Nc1cccc(Cl)c1Cl)c1ccncc1	none
Cc1ccc(C(=O)Nc2ccc(-c3nc4ccccc4s3)cc2C)cc1C	Marburg entry inh inconclusive (no result: CHX counter, Shiga toxin inh)
Cc1ccc2c(c1)COc1c3ccc(C(=O)N[C@@H](C)CO)cc3nn1-2	CHX counter 42.1, Shiga toxin inh 52.9 (no result: Lassa entry inh, Marburg entry inh)
O=C(N/N=C1/CC2C=CCC12)c1cccs1 (stereo not drawn)	CHX counter 42, Shiga toxin inh 80, Lassa entry inh inconclusive
O=C1N[C@H](Cc2ccccc2)COC(=O)[C@@H](Cc2ccc(F)cc2)CC/C=C/C[C@H]1CC(=O)N(CCO)Cc1ccccc1	none (no result: CHX counter, Shiga toxin inh, Lassa entry inh, Marburg entry inh)
C/C(=C\C(=O)c1ccccc1)Nc1ccc2c(c1)OCO2	CHX counter 37, Shiga toxin inh 50
O=S1(=O)N=C(Nc2ccc(N3CCOCC3)c(Cl)c2)c2ccccc21	CHX counter 48, Shiga toxin inh 85, Lassa entry inh inconclusive, Marburg entry inh inconclusive
O=C(C(c1ccccc1)c1ccccc1)N1CCCc2ccccc21	CHX counter 29.6, Shiga toxin inh 119.4, Marburg entry inh 14.1µM
COc1ccc(/C=N/NC(=O)c2ccccc2OCc2ccccc2)c(OC)c1	CHX counter 30, Shiga toxin inh 64, Lassa entry inh inconclusive, Marburg entry inh inconclusive
CC1CN(C(=O)c2cc(-c3ccc(Cl)s3)nc3ccccc23)CC(C)O1 (stereo not drawn)	Vaccinia Venus inconclusive, VACV mCherry inh inconclusive (no result: CHX counter, Shiga toxin inh)
CCOc1ncccc1C(=O)OCC(=O)Nc1cccc(C(C)=O)c1	Marburg entry inh inconclusive (no result: Vaccinia Venus, VACV mCherry inh)
COc1ccc(S(=O)(=O)Nc2cc3c4c(oc3c3ccccc23)CC(C)(C)CC4=O)cc1	Lassa entry inh inconclusive, Marburg entry inh 15µM (no result: Vaccinia Venus, VACV mCherry inh)
CCOc1ccc(CCNC(=O)c2ccc3c(c2)N(Cc2ccccc2)C(=O)c2ccccc2S3=O)cc1OCC (stereo not drawn)	Lassa entry inh inconclusive, Marburg entry inh inconclusive (no result: CHX counter, Shiga toxin inh)
COc1ccccc1NS(=O)(=O)c1ccc2c(c1)NC(=O)C(C)S2 (stereo not drawn)	CHX counter 23 (no result: Vaccinia Venus, VACV mCherry inh, Lassa entry inh, Marburg entry inh)
COc1ccc(N2CCN(c3ccc(-c4nc(-c5cccc(C)c5)no4)cc3[N+](=O)[O-])CC2)cc1	none (no result: CHX counter, Shiga toxin inh)
CCCC(=O)N1CCN(c2nc3ccccc3s2)CC1	CHX counter 42, Shiga toxin inh 42 (no result: Vaccinia Venus, VACV mCherry inh, Lassa entry inh, Marburg entry inh)
CCN(CC)S(=O)(=O)c1ccc2c(c1)nc(SCC(N)=O)n2-c1ccc(OC)cc1	Vaccinia Venus inconclusive, Lassa entry inh 13µM (no result: VACV mCherry inh)
O=C(/C=C/c1ccco1)NCc1ccccn1	none (no result: Lassa entry inh, Marburg entry inh)
CCC(=O)Nc1sc(C(=O)Nc2ccccc2F)c(C)c1C(=O)OC	Shiga toxin inh 52, Lassa entry inh inconclusive
COc1ccc(-c2nnc(COc3ccc4ccccc4c3)o2)cc1OC	Lassa entry inh 21µM, Marburg entry inh inconclusive (no result: Vaccinia Venus, VACV mCherry inh)
O=C1NN(c2ccccc2)C(=O)/C1=C/c1cccs1	none (no result: Vaccinia Venus, VACV mCherry inh)
Cc1ccc(S(=O)(=O)c2nnn(CC(=O)Nc3ccccc3C)c2N)cc1	none (no result: CHX counter, Shiga toxin inh)
C=CCn1cccc(C(=O)Nc2ccc(Cl)cc2)c1=O	CHX counter 36, Shiga toxin inh 64 (no result: Vaccinia Venus, VACV mCherry inh, Lassa entry inh, Marburg entry inh)
COc1ccccc1CNC(=O)CN1C(=O)c2cccc(N)c2C1=O	CHX counter 39, Shiga toxin inh 68, Lassa entry inh inconclusive
CN(Cc1ccc(N(C)C)cc1)C(=O)c1cc2ccccc2o1	CHX counter 28, Shiga toxin inh 68, Lassa entry inh inconclusive
Cc1ccc(Nc2nnc(SCC(=O)NC(Cc3c[nH]c4ccccc34)C(=O)O)s2)cc1 (stereo not drawn)	none (no result: Lassa entry inh, Marburg entry inh)
COC(=O)C1CCN(Cc2ccc3c(c2)CN(C(=O)c2ccc(-n4cnnn4)cc2)CCO3)CC1	none (no result: CHX counter, Shiga toxin inh, Lassa entry inh, Marburg entry inh)
C/C(=N\Nc1cc(C)nc(-c2ccccc2O)n1)c1ccccc1O	none (no result: Vaccinia Venus, VACV mCherry inh, Lassa entry inh, Marburg entry inh)
COc1cc(C=O)ccc1OCCCOc1ccc([N+](=O)[O-])cc1	Lassa entry inh inconclusive
Cc1nc2ccc(-c3nc4cc(N)ccc4o3)cc2[nH]1	CHX counter 21, Shiga toxin inh 27, Lassa entry inh inconclusive, Marburg entry inh inconclusive
CCN(CC)S(=O)(=O)c1ccc2c(c1)nc(SCC(=O)N1CCCCCC1)n2-c1ccc(OC)cc1	Lassa entry inh inconclusive, Marburg entry inh inconclusive (no result: Vaccinia Venus, VACV mCherry inh)
Cc1ccc(C)c(NC(=O)CN2C(=O)CCc3cc(S(=O)(=O)N4CCCCC4)ccc32)c1	none (no result: CHX counter, Shiga toxin inh, Marburg entry inh)
Cc1ccc2c(c1)COc1c3ccc(C(=O)NC(C)C)cc3nn1-2	Vaccinia Venus inconclusive, CHX counter 35.3, Shiga toxin inh 76.2 (no result: Lassa entry inh, Marburg entry inh)
COc1cc(OC)cc(C(=O)Oc2c(CN3CCOCC3)cc(Cl)c3cccnc23)c1	Vaccinia Venus inconclusive, CHX counter 8.0, VACV mCherry inh inconclusive, Lassa entry inh inconclusive
Cc1nc(C(=O)NC2CCOCC2)sc1C1(C)CC(c2cccc([N+](=O)[O-])c2)=NO1 (stereo not drawn)	none (no result: Lassa entry inh, Marburg entry inh)
CN(CC(=O)Nc1ccc(S(=O)(=O)N2CCCC2)cc1)Cc1ccc(Cl)cc1	Lassa entry inh inconclusive, Marburg entry inh inconclusive
O=C(c1ccccc1)c1c(O)nc(-c2ccccc2)n(-c2ccccc2)c1=O	CHX counter 54.0, Shiga toxin inh 77.9
CN1/C(=C\C(=O)c2cccs2)Sc2ccccc21	CHX counter 39.4, Shiga toxin inh 89.7, Lassa entry inh inconclusive, Marburg entry inh inconclusive (no result: VACV mCherry inh)
Cc1cc(C)cc(-n2ccnc(NCc3ccc(F)cc3)c2=O)c1	none (no result: CHX counter, Shiga toxin inh, Marburg entry inh)
CCOc1ccc(-c2cc(CCCC(=O)NCCc3ccc(SC)cc3)no2)cc1	Lassa entry inh inconclusive (no result: CHX counter, Shiga toxin inh)
C=CCOc1ccc(/C=C/C(=O)OCC(=O)NNC(=O)c2ccccc2F)cc1	none (no result: CHX counter, Shiga toxin inh)
COc1cc(C=O)ccc1OCCOc1ccccc1[N+](=O)[O-]	CHX counter 28, Shiga toxin inh 85, Lassa entry inh inconclusive, Marburg entry inh inconclusive
Cc1ccc(OCCCC(=O)N(C)CC(=O)Nc2ccccc2Cl)cc1	none (no result: CHX counter, Shiga toxin inh)
CN(C(=S)Nc1ccc(Oc2ccccc2)cc1)C1CCCCC1	CHX counter 22, Marburg entry inh inconclusive
COc1ccc2cc(OCC(=O)NNC(=O)Nc3ccc(C(C)=O)cc3)ccc2c1	CHX counter 21, VACV mCherry inh inconclusive, Marburg entry inh inconclusive
Cc1cc(OCc2cc(C(=O)N(C)CC3CCOCC3)no2)cc(C)c1Cl	CHX counter 35, Shiga toxin inh 46 (no result: Lassa entry inh, Marburg entry inh)
CCn1c(=N)n(CC(O)c2ccccc2)c2ccccc21 (stereo not drawn)	Marburg entry inh inconclusive
COCCOC(=O)c1[nH]c2c(c1C)C(=O)CC(c1cc(OC)c(OC)c(OC)c1)C2 (stereo not drawn)	Lassa entry inh inconclusive, Marburg entry inh 10µM
CCOCC(=O)Nc1c(C(=O)OCC)oc2ccccc12	none (no result: Vaccinia Venus, VACV mCherry inh)
CC1(C)CC(=O)C(C=Nc2ccc(C(=O)c3ccccc3)cc2N=CC2=C(O)CC(C)(C)CC2=O)=C(O)C1	none
